Test results as given in PubChem BioAssay (Tox21).
Results filed as inconclusive are left out. The source made the active and inactive calls. Calls follow the shape of the dose curve; as a rule, active = well fitted cell-killing curve with a large enough effect in the repeat runs; inconclusive = weak or mixed curves; inactive = flat fitted curve, though single readings scatter.

assay: qHTS RealTime-Glo MT Cell Viability Assay in HepG2 cells - 8 hour (AID 1224873); conditions: RealTime-Glo luminescence; series mostly up to 76.8 µM; viability change, negative = cytotoxic: at the top concentration; also: nearly all actives have a fitted effect of over 55% in size
From the text: National Center for Advancing Translational Sciences [NCATS]
NIH Chemical Genomics Center [NCGC]
U.S. Environmental Protection Agency [EPA]
National Institutes of Environmental Health Sciences [NIEHS]
National Toxicology Program [NTP]
U.S. Food and Drug Administration [FDA]
Measure of cell viability is critical in the cell-base assay. Analysis of cell viability is necessary for the characterization of cell responses to cytotoxic drugs and environmental stress. A RealTime-Glo MT Cell Viability Assay to monitor cell viability in real time of continues cell culture during 40 hours of compound treatment was used to screen Tox21 10K library compounds in HepG2 cells. The RealTime-Glo MT Cell Viability Assay is a nonlytic, homogeneous, bioluminescent method to measure cell viability in real time using a simple, plate-based method. The assay involves adding NanoLuc luciferase and a cell-permeant prosubstrate to cells in culture. Viable cells reduce the proprietary prosubstrate to generate a substrate for NanoLuc luciferase. This substrate diffuses from cells into the surrounding culture medium, where it is rapidly used by the NanoLuc Enzyme to produce a luminescent signal. The signal correlates with the number of viable cells, making the assay well suited for cytotoxicity studies.
Tox21 Assay Protocol Summary:
The mixture of HepG2 cell suspension and reagents were dispensed at 600cells/6 ul/well in 1536-well tissue culture treated black solid bottom plates using a Multidrop dispenser. After the assay plates were incubated at a 37 C/5% CO2 incubator for 5 hours, 23 nL of compounds dissolved in DMSO, positive and negative controls was transferred to the assay plate by a pintool work station. The plates were incubated at 37 C for 40 hours. The luminescence intensity were measured at 0h, 8h, 16h, 24h, 32h and 40h time points using ViewLux plate reader during compound treatment.
% is scaled to controls: 0 for no effect and ±100 for the full control effect.

SMILES | viability change, negative = cytotoxic | Potency
Cn1c(N)c(N=O)c(=O)n(C)c1=O | -5.73% (inactive) | 
CCOC(=O)[C@H](CCc1ccccc1)N[C@@H](C)C(=O)N1[C@H](C(=O)O)C[C@@H]2CCC[C@@H]21 | 2.66% [at 35.3 µM] (inactive) | 
CCCCC/C=C\CCC=O | 0.0041% (inactive) | 
CCCCCCCCS(=O)(=O)Cl | -0.777% (inactive) | 
CCCCCCCCCCCC | 0.824% (inactive) | 
NC(=O)c1ccc([N+](=O)[O-])cc1 | 0.836% (inactive) | 
CCOC(=O)CC(C)=O | 0.0742% (inactive) | 
O=C1CCCN1C1CCCCC1 | 0.0023% (inactive) | 
Cc1cnc(NS(=O)(=O)c2ccc(N)cc2)nc1 | 0.619% [at 35.3 µM] (inactive) | 
C[N+](C)(C)CCCCCC[N+](C)(C)C |  | inactive
Brc1c(NC2=NCCN2)ccc2nccnc12 | -2.24% [at 35.3 µM] (inactive) | 
O=C1OC(=O)C2CCCCC12 (stereo not given) | 0.691% (inactive) | 
OC(CCN1CCCCC1)(c1ccccc1)C1CC2C=CC1C2 (stereo not given) | -0.676% [at 35.3 µM] (inactive) | 
NC(CSCC(=O)O)C(=O)O (stereo not given) | -0.0261% [at 35.3 µM] (inactive) | 
Cc1cc2c(cc1S(N)(=O)=O)S(=O)(=O)CCC2 | -0.0108% [at 35.3 µM] (inactive) | 
CCC(C)C1CCCCC1=O (stereo not given) | 0.202% (inactive) | 
CCCCCOC(=O)CCCCC | 4.71% (inactive) | 
CCCCNC(=O)NCCCC | 2.54% (inactive) | 
COC(=O)[C@@H](N)Cc1ccc(O)c(O)c1 | 0.819% [at 35.3 µM] (inactive) | 
C=C(C)C(=O)OCCCCCCCC(C)C | -0.566% (inactive) | 

SMILES | viability change, negative = cytotoxic | Potency
O=C1CCCC(=O)C1 | -1.31% (inactive) | 
COC(=O)NN | -10.9% (inactive) | 
O=C(O)CN(CCOCCOCCN(CC(=O)O)CC(=O)O)CC(=O)O | -0.725% [at 0.29 µM] (inactive) | 
CCc1ccc(O)c(OC)c1 | 3.09% (inactive) | 
O=C(O)Cc1ccc(CCNS(=O)(=O)c2ccc(Cl)cc2)cc1 | 4.18% [at 35.3 µM] (inactive) | 
CCC(C)S (stereo not given) | 0.999% [at 2.72 µM] (inactive) | 
CCOC(=O)c1cccc(N)c1 | 7.91% [at 35.3 µM] (inactive) | 
O=C(CCCN1CCN(c2ccccn2)CC1)c1ccc(F)cc1 | 0.799% [at 35.3 µM] (inactive) | 
CC(C)CNCC(C)C | -0.826% (inactive) | 
Cc1c(NC(C)C)c(=O)n(-c2ccccc2)n1C | 0.135% [at 35.3 µM] (inactive) | 
CO/N=C(/C(=O)N[C@@H]1C(=O)N2C(C(=O)OCOC(=O)C(C)(C)C)=C(C)CS[C@H]12)c1csc(N)n1 | 0.312% [at 35.3 µM] (inactive) | 
Oc1ccc(C2CNCCc3c2cc(O)c(O)c3Cl)cc1 (stereo not given) | -6.31% [at 35.3 µM] (inactive) | 
c1ccc([C@H]2CN3CCSC3=N2)cc1 | 2.97% [at 35.3 µM] (inactive) | 
CCCCCCOC(=O)CCCCC(=O)OCCCCCC | 6.63% (inactive) | 
NC(=O)c1ccc(N)cc1 | 3.72% (inactive) | 
NC(=O)COCCN1CCN(C(c2ccccc2)c2ccc(Cl)cc2)CC1 (stereo not given) | 4.16% [at 35.3 µM] (inactive) | 
CCSC(=O)N(CC(C)C)CC(C)C | 1.11% (inactive) | 
CC(=O)OCC(CCn1cnc2cnc(N)nc21)COC(C)=O | 11.3% [at 35.3 µM] (inactive) | 
CCCCCCCCCCCCN(CCCCCCCCCCCC)CCCCCCCCCCCC | 2.16% (inactive) | 
CC(C)OC(=O)c1ccccc1 | 3.55% (inactive) | 
